Structures are written as SMILES. A number with no mark means an inactive call. Inconclusive results are not listed. Entries that show only a call come without a potency. Active and inactive are the calls of the source. The call rests on the fitted dose curve.

Acetylcholinesterase (Homo sapiens), sequence (P22303 whole entry, looked up): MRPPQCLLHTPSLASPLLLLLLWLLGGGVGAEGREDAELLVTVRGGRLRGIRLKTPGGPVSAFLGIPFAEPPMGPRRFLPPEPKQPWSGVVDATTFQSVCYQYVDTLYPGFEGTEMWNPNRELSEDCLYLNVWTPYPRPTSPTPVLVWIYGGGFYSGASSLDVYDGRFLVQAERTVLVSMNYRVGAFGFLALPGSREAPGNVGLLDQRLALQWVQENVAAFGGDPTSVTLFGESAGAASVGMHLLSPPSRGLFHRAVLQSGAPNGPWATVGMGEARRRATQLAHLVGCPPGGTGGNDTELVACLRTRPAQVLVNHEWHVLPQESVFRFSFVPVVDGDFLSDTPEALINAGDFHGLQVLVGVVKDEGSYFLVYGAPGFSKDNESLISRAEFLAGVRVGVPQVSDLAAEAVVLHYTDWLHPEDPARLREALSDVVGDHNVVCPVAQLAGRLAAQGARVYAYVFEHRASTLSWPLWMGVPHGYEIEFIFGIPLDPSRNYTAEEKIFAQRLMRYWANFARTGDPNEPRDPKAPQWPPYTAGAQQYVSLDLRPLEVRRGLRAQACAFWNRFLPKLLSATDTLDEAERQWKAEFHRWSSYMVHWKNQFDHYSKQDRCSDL

One assay has as its target Acetylcholinesterase (Homo sapiens) (UniProt P22303). Description: Acetylcholinesterase (AChE) small molecule antagonists: colormetric cell-based qHTS assay (AID 1347395). Further: nearly all actives have a fitted effect of over 30% in size. The settings on record: SH-SY5Y cells AChE activity, colorimetric (Ellman); series mostly up to 115 µM. The procedure, abridged:
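Quantitative HTS in attached SH-SY5Y cells: 30 min compound exposure, then 90 min with acetylthiocholine and DTNB at 37 C; colour from thiocholine reports AChE activity.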
A general note: In qHTS, concentration-response curves come from the screen itself.
Consider `CN(C)c1ccc(Cc2ccc(N(C)C)cc2)cc1`, for which the Potency entry was “inactive”.

For the molecule `CC(C)(O)C#CC(C)(C)O`, the Potency result is “inactive”.

Take `CSCCC=O`: the Potency entry is “inactive”.

As for `CC(=O)/C=C/C1C(C)=CCC(C)C1(C)C` (stereo not given), the Potency result was “inactive”.

Regarding `COC(=O)c1cccc(C(=O)OC)c1`, the Potency entry was “inactive”.

In the case of `CN1C(C(=O)Nc2ccccn2)=C(O)c2sccc2S1(=O)=O`, the Potency result was “inactive”.

On to `CC(=O)c1ccccc1[N+](=O)[O-]`, for which the Potency entry was “inactive”.

With `O=C(O)c1cc(=O)[nH]c(=O)[nH]1`, the Potency entry is “inactive”.

For the molecule `Nc1ccc(Oc2cccc(Oc3ccc(N)cc3)c2)cc1`, the Potency entry was “inactive”.

For `COc1c(Cl)c(Cl)c(Cl)c(Cl)c1Cl`, the Potency entry is “inactive”.

As for `O=C(O)CN(CCOCCOCCN(CC(=O)O)CC(=O)O)CC(=O)O`, the activity, negative = inhibition was -1.41% [at 0.435 µM].

Turning to `CCCCOC(=O)c1ccc(N)cc1`, the Potency result was “inactive”.

As for `OCC1CCC(CO)CC1` (stereo not given), the Potency result was “inactive”.

Consider `CC(C)c1ccccc1O`, for which the Potency entry is “inactive”.

Regarding `C[Si](C)(C)Cl`, the Potency entry was “inactive”.

Consider `CC(C)CC(=O)OCc1ccccc1`, for which the Potency result was “inactive”.

`Cc1cccc(OCC(O)CNC(C)(C)C)c1C` (stereo not given): the Potency entry was “inactive”.

On to `O=Cc1ccccc1[N+](=O)[O-]`, for which the Potency result was “inactive”.

With `CCCCN(CCCC)CCCC`, the Potency entry is “inactive”.

As to `Oc1ccc(Cl)cc1Sc1cc(Cl)ccc1O`, the Potency result is “inactive”.

On to `O=C(O)c1ccccc1-n1cc(C(=O)O)c(=O)c2cc(Nc3c(F)cc(F)cc3Cl)c(Cl)cc21`, for which the Potency result is “inactive”.

In the case of `O=C1c2cccc(O)c2C(=O)c2c(O)cc(CO)cc21`, the Potency entry was “inactive”.

As for `Cc1nnc(C(=O)NC(C)(C)c2nc(C(=O)NCc3ccc(F)cc3)c(O)c(=O)n2C)o1`, the Potency entry is “inactive”.

In the case of `F[Si-2](F)(F)(F)(F)F`, the Potency result is “inactive”.

On to `OC1OC[C@@H](O)[C@H](O)[C@H]1O` (stereo not given in full), for which the Potency result is “inactive”.

Turning to `Cc1cn([C@H]2C[C@H](N=[N+]=[N-])[C@@H](CO)O2)c(=O)[nH]c1=O`, the Potency entry was “inactive”.

Consider `CCCC(C)C(=O)O` (stereo not given), for which the Potency entry is “inactive”.

Consider `C=CCCCCCC`, for which the Potency result was “inactive”.

Turning to `O=C1c2ccccc2C(=O)c2c(O)ccc(O)c21`, the Potency result is “inactive”.

Regarding `CCCCNc1ccccc1`, the Potency entry is “inactive”.

As to `CCNc1nc(NC(C)(C)C)nc(OC)n1`, the Potency result was “inactive”.

Take `N[C@@H](COP(=O)(O)O)C(=O)O`: the activity, negative = inhibition is 0.067% [at 23.6 µM].

Consider `Cc1cc(N)no1`, for which the Potency result was “inactive”.

With `O=C1NCCN1`, the Potency entry was “inactive”.

For the molecule `CCC(=O)OCc1ccccc1`, the Potency result is “inactive”.

With `CC(O)(P(=O)(O)O)P(=O)(O)O`, the Potency entry is “inactive”.

Regarding `CCCCC(CC)COC(C)=O` (stereo not given), the Potency entry is “inactive”.

Take `CCC(C)(C)C1CCC(O)CC1` (stereo not given): the Potency result is “inactive”.

Regarding `OCCN1C[C@H](O)[C@@H](O)[C@H](O)[C@H]1CO`, the Potency entry was “inactive”.

Turning to `O=Nc1ccc(O)cc1`, the Potency entry is “inactive”.

For a further assay the target is unchanged. The assay is described as follows: Acetylcholinesterase (AChE) small molecule antagonists: enzyme-based qHTS assay (AID 1347397). Further: nearly all actives have a fitted effect of over 55% in size. The settings on record: Potency: AChE enzyme activity inhibition; outcome: AChE enzyme activity inhibition; series mostly up to 115 µM. The procedure, abridged: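 rhAChE 50 mU/mL (dispensed) + cpd or DMSO, 30 min RT; add DTNB/acetylthiocholine cocktail, 10 min RT; colorimetric thiocholine readout. qHTS, 1536-well format.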
For the molecule `CN(C)c1ccc(Cc2ccc(N(C)C)cc2)cc1`, the Potency entry is “inactive”.

As to `CC(C)(O)C#CC(C)(C)O`, the Potency entry is “inactive”.

For `CSCCC=O`, the Potency result was “inactive”.

On to `CC(=O)/C=C/C1C(C)=CCC(C)C1(C)C` (stereo not given), for which the Potency result was “inactive”.

In the case of `COC(=O)c1cccc(C(=O)OC)c1`, the Potency entry was “inactive”.

In the case of `CN1C(C(=O)Nc2ccccn2)=C(O)c2sccc2S1(=O)=O`, the Potency entry was “inactive”.

On to `CC(=O)c1ccccc1[N+](=O)[O-]`, for which the Potency result was “inactive”.

Regarding `O=C(O)c1cc(=O)[nH]c(=O)[nH]1`, the Potency result is “inactive”.

Turning to `Nc1ccc(Oc2cccc(Oc3ccc(N)cc3)c2)cc1`, the Potency result was “inactive”.

Consider `COc1c(Cl)c(Cl)c(Cl)c(Cl)c1Cl`, for which the Potency result is “inactive”.

With `O=C(O)CN(CCOCCOCCN(CC(=O)O)CC(=O)O)CC(=O)O`, the activity change, negative = inhibition is -0.554% [at 0.435 µM].

Regarding `CCCCOC(=O)c1ccc(N)cc1`, the Potency result was “inactive”.

`OCC1CCC(CO)CC1` (stereo not given): the Potency result was “inactive”.

Consider `CC(C)c1ccccc1O`, for which the Potency result is “inactive”.

`C[Si](C)(C)Cl`: the Potency result is “inactive”.

With `CC(C)CC(=O)OCc1ccccc1`, the Potency entry is “inactive”.

Turning to `Cc1cccc(OCC(O)CNC(C)(C)C)c1C` (stereo not given), the Potency result is “inactive”.

For `O=Cc1ccccc1[N+](=O)[O-]`, the Potency result is “inactive”.

Regarding `CCCCN(CCCC)CCCC`, the Potency result is “inactive”.

On to `Oc1ccc(Cl)cc1Sc1cc(Cl)ccc1O`, for which the Potency result is “inactive”.

As to `O=C(O)c1ccccc1-n1cc(C(=O)O)c(=O)c2cc(Nc3c(F)cc(F)cc3Cl)c(Cl)cc21`, the Potency entry was “inactive”.

With `O=C1c2cccc(O)c2C(=O)c2c(O)cc(CO)cc21`, the Potency entry is “inactive”.

On to `Cc1nnc(C(=O)NC(C)(C)c2nc(C(=O)NCc3ccc(F)cc3)c(O)c(=O)n2C)o1`, for which the Potency result is “inactive”.

In the case of `F[Si-2](F)(F)(F)(F)F`, the Potency result was “inactive”.

As to `OC1OC[C@@H](O)[C@H](O)[C@H]1O` (stereo not given in full), the Potency result is “inactive”.

`Cc1cn([C@H]2C[C@H](N=[N+]=[N-])[C@@H](CO)O2)c(=O)[nH]c1=O`: the Potency result was “inactive”.

For `CCCC(C)C(=O)O` (stereo not given), the Potency entry was “inactive”.

With `C=CCCCCCC`, the Potency entry is “inactive”.

Regarding `O=C1c2ccccc2C(=O)c2c(O)ccc(O)c21`, the Potency entry is “inactive”.

Turning to `CCCCNc1ccccc1`, the Potency entry is “inactive”.

As for `CCNc1nc(NC(C)(C)C)nc(OC)n1`, the Potency entry is “inactive”.

Regarding `N[C@@H](COP(=O)(O)O)C(=O)O`, the activity change, negative = inhibition is 1.8% [at 23.6 µM].

Take `Cc1cc(N)no1`: the Potency entry was “inactive”.

With `O=C1NCCN1`, the Potency result was “inactive”.

Turning to `CCC(=O)OCc1ccccc1`, the Potency result was “inactive”.

Regarding `CC(O)(P(=O)(O)O)P(=O)(O)O`, the Potency result is “inactive”.

`CCCCC(CC)COC(C)=O` (stereo not given): the Potency entry is “inactive”.

With `CCC(C)(C)C1CCC(O)CC1` (stereo not given), the Potency entry was “inactive”.

Turning to `OCCN1C[C@H](O)[C@@H](O)[C@H](O)[C@H]1CO`, the Potency entry is “inactive”.

As to `O=Nc1ccc(O)cc1`, the Potency result is “inactive”.

(Values after PubChem BioAssay (Tox21).)
